# Activity calls are given as the source filed them. Unless noted, no rule for the calls is given here.
# Assays:
# [1] = liver-stage malaria parasite load reduction – cell-based, known kinase inhibitor set, luminescence, hepatoma host viability (AID 624392); conditions: Plasmodium liver stage in hepatoma cells, luciferase luminescence, concentration not given here; liver cell % of control: measured here: host liver cell viability; parasite % of control: stronger effect = lower value;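 also: infected cells incubated roughly two days before readout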
# [2] = altered dexamethasone sensitivity, NF-kB reporter, cell-based, luciferase, IL-1B stimulus (AID 624486); conditions: IL-1B + dexamethasone, luminescence; percent of negative control (+Dex): actives lie on both sides, concentration not given here; z-score: measured here: IL-1B alone, no Dex;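 as to percent of negative control (+Dex): 100% = mean signal of vehicle control wells on the plate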
# [3] = biological target: Cellular tumor antigen p53 (Homo sapiens) (UniProt P04637); assay: GFP-p53 level modulators in HPV16+ cells – imaging, known kinase inhibitor set, EGFP/DsRed ratio (AID 1053116); conditions: GFP-p53 stability, stronger effect = higher value; EGFP object count: measured here: GFP-p53 positive objects count;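 also: cells exposed to compounds for 24 h at 37 °C before reading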
# [4] = inducers of IRF3 signaling, differentiated THP-1 – cell-based, PMA-stimulated THP-1, luminescence (AID 1053176); conditions: PMA-differentiated THP-1, IRF3 reporter luminescence; stronger effect = higher value
# [5] = C. elegans survival during P. aeruginosa infection – whole organism (AID 651566);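 also: tested at 14 µM; sign flipped so higher z means a lower ratio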; conditions: C. elegans killed by P. aeruginosa, survival ratio
# [6] = pro-inflammatory signaling induction in mouse macrophages – cell-based, murine, luminescence (AID 652131); conditions: murine macrophage pro-inflammatory reporter, stronger effect = higher value
# [7] = MELAS cybrid and Rieske KO viability enhancers – cell-based, MELAS cybrids, Rieske KO mouse fibroblasts, CellTiter-Glo, primary screen (AID 1508586;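 active = mean z-score across replicates of 1.96 or higher in either the MELAS or the Rieske mutant cell line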;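 also: z relative to plate mean and SD of compound and empty wells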); conditions: low glucose
# [8] = MELAS cybrid survival, CellTiter-Glo 48 h, stronger effect = higher value
# [9] = Rieske KO mouse fibroblast survival, CellTiter-Glo 72 h
# Chain of Cellular tumor antigen p53 (Homo sapiens) (P04637 whole entry, looked up): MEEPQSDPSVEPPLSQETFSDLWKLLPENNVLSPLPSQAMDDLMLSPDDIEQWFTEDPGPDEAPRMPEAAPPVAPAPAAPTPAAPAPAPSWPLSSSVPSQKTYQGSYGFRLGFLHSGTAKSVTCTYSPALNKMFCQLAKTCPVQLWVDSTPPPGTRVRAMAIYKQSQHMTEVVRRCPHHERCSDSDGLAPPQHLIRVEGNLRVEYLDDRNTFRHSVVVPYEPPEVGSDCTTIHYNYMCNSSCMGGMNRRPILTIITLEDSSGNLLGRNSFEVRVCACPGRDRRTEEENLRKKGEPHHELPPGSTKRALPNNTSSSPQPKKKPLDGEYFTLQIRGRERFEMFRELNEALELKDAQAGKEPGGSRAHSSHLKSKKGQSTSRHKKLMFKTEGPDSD
SMILES,liver cell % of control [1] [%],parasite % of control [1],percent of negative control (+Dex) [2],z-score [2],EGFP object count [3],EGFP/DsRed ratio [3],fraction signal [4],z-score [5],z-score [6],"z-score [7, 8]","z-score [7, 9]"
O=C1NC(=NCc2ccccn2)SC1=Cc1ccc2ncccc2c1,105,37.5% (inactive),94% (inactive),0.165,6.5,0.264 (inactive),0.01 (inactive),–,–,–,–
COc1ccc(N2Cc3cnc(Nc4ccccc4)nc3N(C3CCC(O)C3)C2=O)cc1 (centres undefined),114,234% (inactive),67% (active),-1.67,1.5,0.0589 (inactive),-0.007 (inactive),–,–,–,–
Cn1c(=O)c(Sc2ccccc2F)cc2cnc(NC3CCOCC3)nc21,103,68.5% (inactive),107% (inactive),0.685,2,0.0407 (inactive),-0.0075 (inactive),–,–,–,–
COc1ccc2c(c1)C(c1ccccc1Cl)=Nc1c(n[nH]c1C)N2,81.2,28.8% (inactive),92% (inactive),-0.45,3,0.0722 (inactive),0.0035 (inactive),–,–,–,–
O=C1NC(=NCCc2cccs2)SC1=Cc1ccc2ncccc2c1,118,40.6% (inactive),96% (inactive),-0.36,4.5,0.079 (inactive),-0.003 (inactive),–,–,–,–
CC(=O)Nc1ccc2c(c1)C(c1ccccc1Cl)=Nc1c(n[nH]c1C)N2,93.6,30.4% (inactive),95% (inactive),-0.58,28.5,0.33 (inactive),-0.003 (inactive),–,–,–,–
COc1ccc(F)cc1C(=O)c1cnc(NC2CCN(S(C)(=O)=O)CC2)nc1N,97.2,587% (inactive),96.5% (inactive),-0.18,4.5,0.0651 (inactive),-0.009 (inactive),–,–,–,–
Cn1cc(C2=C(c3cccc(NCC(O)CO)c3)C(=O)NC2=O)c2cc(Cl)ccc21 (centres undefined),134,44.5% (inactive),140% (active),-1.56,15,0.196 (inactive),-0.0005 (inactive),–,–,–,–
Cn1cc(C2=C(c3cn(CCO)c4ccccc34)C(=O)NC2=O)c2ccccc21,89.7,54.6% (inactive),124% (inactive),-1.11,25,0.285 (inactive),-0.0245 (inactive),–,–,–,–
Cn1cc(C2=C(c3cn(-c4ccccc4)c4ccccc34)C(=O)NC2=O)c2ccccc21,108,63.3% (inactive),99% (inactive),0.65,3,0.0255 (inactive),0.01 (inactive),–,–,–,–
COC(=O)Nc1nc2ccc(Oc3ccc(NC(=O)Nc4cccc(C(=O)O)c4)cc3)cc2[nH]1,122,180% (inactive),118% (inactive),1.69,5.5,0.0528 (inactive),-0.002 (inactive),0.33 (inactive),-0.479 (inactive),-0.776 (inactive),-0.262
Nc1c(C(=O)c2cccc(-c3ccncc3)c2)cnn1-c1ccc(F)cc1F,92.7,53.9% (inactive),102% (inactive),0.04,5,0.0527 (inactive),-0.009 (inactive),–,–,–,–
Cn1cc(C2=C(c3cccc(OCC(O)CO)c3)C(=O)NC2=O)c2cc(F)ccc21 (centres undefined),125,31.6% (inactive),97% (inactive),0.67,8,0.21 (inactive),-0.0075 (inactive),–,–,–,–
O=C1C(c2c[nH]c3ccccc23)=C(c2c[nH]c3ccccc23)C(=O)N1O,107,29% (inactive),94% (inactive),-1.25,5.5,0.0849 (inactive),0.0015 (inactive),–,–,–,–
Cn1cc(C2=C(c3cn(CCSC(=N)N)c4ccccc34)C(=O)NC2=O)c2ccccc21,92.2,26.4% (inactive),96.5% (inactive),0.445,2.5,0.00335 (inactive),-0.018 (inactive),–,–,–,–
COc1ccccc1CN=C1NC(=O)C(=Cc2ccc3ncccc3c2)S1,98.9,28.1% (inactive),91.5% (inactive),-0.71,4.5,0.187 (inactive),-0.0025 (inactive),–,–,–,–
Nc1c(C(=O)c2cccc(-c3cccnc3)c2)cnn1-c1ccc(F)cc1F,175,28.3% (inactive),110% (inactive),0.74,4.5,0.0328 (inactive),0.0015 (inactive),–,–,–,–
COc1cc[nH]c1C=C1C(=O)Nc2ccc(F)c(C#CC3(O)CCNCC3)c21,70.4,10.7% (inactive),108% (inactive),-2.18,467,3.03 (inactive),-0.005 (inactive),–,–,–,–

SMILES,liver cell % of control [1] [%],parasite % of control [1],percent of negative control (+Dex) [2],z-score [2],EGFP object count [3],EGFP/DsRed ratio [3],fraction signal [4],z-score [5],z-score [6],"z-score [7, 8]","z-score [7, 9]"
Cc1[nH]n(-c2ccccc2)c(=O)c1C(=O)c1ccccc1,103,53.4% (inactive),97% (inactive),0.12,5,0.115 (inactive),-0.0005 (inactive),–,–,–,–
COc1cc[nH]c1C=C1C(=O)Nc2ccc([N+](=O)[O-])c(N3CCC(O)C3)c21 (centres undefined),102,15.7% (inactive),29.5% (active),-7.83,3.5,0.0609 (inactive),-0.018 (inactive),–,–,–,–
O=C1NC(=NCc2ccccc2Cl)SC1=Cc1ccc2ncccc2c1,108,42.1% (inactive),95% (inactive),-0.715,9,0.384 (inactive),-0.0075 (inactive),–,–,–,–
O=C1NC(=NCCc2ccc(Br)cc2)SC1=Cc1ccc2ncccc2c1,140,66.4% (inactive),99.5% (inactive),-0.18,3,0.0813 (inactive),0.006 (inactive),–,–,–,–
Cn1cc(C2=C(c3cccnc3)C(=O)NC2=O)c2ccccc21,312,2% (active),110% (inactive),-1.34,8.5,0.135 (inactive),-0.005 (inactive),–,–,–,–
COc1cccc(C2=C(c3cn(C)c4cccc(OC)c34)C(=O)NC2=O)c1,91.4,121% (inactive),99% (inactive),0.35,9,0.102 (inactive),0.0015 (inactive),–,–,–,–
O=C1NC(=O)C(c2cccc(Cl)c2)=C1Nc1ccc(O)c(Cl)c1,112,102% (inactive),93% (inactive),0.42,5,0.0621 (inactive),-0.0075 (inactive),-0.775 (inactive),0.127 (inactive),-1.05 (inactive),-0.373
NS(=O)(=O)c1ccc(N=Nc2c(O)[nH]c3ccc(-c4cnco4)cc23)cc1,87.3,140% (inactive),104% (inactive),0.22,10,0.401 (inactive),0.0025 (inactive),-0.29 (inactive),3.29 (inactive),0.293 (inactive),-0.0502
Cn1cc(C2=C(Oc3ccccc3)C(=O)NC2=O)c2ccccc21,109,43% (inactive),102% (inactive),0.18,41,0.339 (inactive),-0.0005 (inactive),–,–,–,–
CNCCCn1cc(C2=C(c3cn(C)c4ccccc34)C(=O)NC2=O)c2ccccc21,82,60.5% (inactive),102% (inactive),0.035,2.5,0.00316 (inactive),-0.0095 (inactive),–,–,–,–
O=C1NC(=NCCc2ccccc2Cl)SC1=Cc1ccc2ncccc2c1,121,44.8% (inactive),90% (inactive),0,4.5,0.105 (inactive),-0.003 (inactive),–,–,–,–
Cn1cc(C2=C(c3cn(C)c4cc(C(=O)O)ccc34)C(=O)NC2=O)c2ccccc21,145,38.3% (inactive),99% (inactive),0.65,2.5,0.485 (inactive),0.0035 (inactive),–,–,–,–
O=c1c(Oc2ccc(F)cc2F)cc2cnc(NC3CCOCC3)nc2n1C1CC1,113,52.9% (inactive),92.5% (inactive),-0.435,4,0.269 (inactive),-0.0095 (inactive),–,–,–,–
COc1cc[nH]c1C=C1C(=O)Nc2ccc(F)c(C#CC(O)C(N)C(C)O)c21 (centres undefined),76.5,46.6% (inactive),135% (inactive),0.23,250,1.32 (inactive),0.0035 (inactive),–,–,–,–
CS(=O)(=O)N1CCC(n2c(=O)c(Oc3ccc(F)cc3F)cc3cnc(NC4CCOCC4)nc32)CC1,112,64.5% (inactive),95% (inactive),-0.51,2,0.107 (inactive),0.0035 (inactive),–,–,–,–
Fc1ccc(-c2c(-c3ccncc3)n(CCN3CCOCC3)c3cccnc23)cc1,113,63.8% (inactive),91.5% (inactive),0.395,1.5,0.18 (inactive),-0.0075 (inactive),–,–,–,–
CS(=O)(=O)CCCn1c(=O)c(Oc2ccc(F)cc2F)cc2cnc(NC3CCOCC3)nc21,98.7,51.4% (inactive),101% (inactive),0.05,1,0.0135 (inactive),-0.009 (inactive),–,–,–,–
COc1cc[nH]c1C=C1C(=O)Nc2ccc(F)c(I)c21,98.3,40.2% (inactive),98% (inactive),0.98,46,0.596 (inactive),0.0015 (inactive),–,–,–,–

# From PubChem BioAssay
